Screens deposited in PubChem BioAssay by National Center for Advancing Translational Sciences (NCATS).
BRCT inh green: inhibitors of human BRCA1 BRCT-phosphoprotein interaction (green fluorophore). BRCA1 BRCT-phosphopeptide binding, green fluorescence polarization. AID 875. Potency, µM (doses to about 76.9 µM), most hits filed as inhibitors. P38398. hit rate 0.05% among 75,000
Target sequence (P38398 whole entry, looked up): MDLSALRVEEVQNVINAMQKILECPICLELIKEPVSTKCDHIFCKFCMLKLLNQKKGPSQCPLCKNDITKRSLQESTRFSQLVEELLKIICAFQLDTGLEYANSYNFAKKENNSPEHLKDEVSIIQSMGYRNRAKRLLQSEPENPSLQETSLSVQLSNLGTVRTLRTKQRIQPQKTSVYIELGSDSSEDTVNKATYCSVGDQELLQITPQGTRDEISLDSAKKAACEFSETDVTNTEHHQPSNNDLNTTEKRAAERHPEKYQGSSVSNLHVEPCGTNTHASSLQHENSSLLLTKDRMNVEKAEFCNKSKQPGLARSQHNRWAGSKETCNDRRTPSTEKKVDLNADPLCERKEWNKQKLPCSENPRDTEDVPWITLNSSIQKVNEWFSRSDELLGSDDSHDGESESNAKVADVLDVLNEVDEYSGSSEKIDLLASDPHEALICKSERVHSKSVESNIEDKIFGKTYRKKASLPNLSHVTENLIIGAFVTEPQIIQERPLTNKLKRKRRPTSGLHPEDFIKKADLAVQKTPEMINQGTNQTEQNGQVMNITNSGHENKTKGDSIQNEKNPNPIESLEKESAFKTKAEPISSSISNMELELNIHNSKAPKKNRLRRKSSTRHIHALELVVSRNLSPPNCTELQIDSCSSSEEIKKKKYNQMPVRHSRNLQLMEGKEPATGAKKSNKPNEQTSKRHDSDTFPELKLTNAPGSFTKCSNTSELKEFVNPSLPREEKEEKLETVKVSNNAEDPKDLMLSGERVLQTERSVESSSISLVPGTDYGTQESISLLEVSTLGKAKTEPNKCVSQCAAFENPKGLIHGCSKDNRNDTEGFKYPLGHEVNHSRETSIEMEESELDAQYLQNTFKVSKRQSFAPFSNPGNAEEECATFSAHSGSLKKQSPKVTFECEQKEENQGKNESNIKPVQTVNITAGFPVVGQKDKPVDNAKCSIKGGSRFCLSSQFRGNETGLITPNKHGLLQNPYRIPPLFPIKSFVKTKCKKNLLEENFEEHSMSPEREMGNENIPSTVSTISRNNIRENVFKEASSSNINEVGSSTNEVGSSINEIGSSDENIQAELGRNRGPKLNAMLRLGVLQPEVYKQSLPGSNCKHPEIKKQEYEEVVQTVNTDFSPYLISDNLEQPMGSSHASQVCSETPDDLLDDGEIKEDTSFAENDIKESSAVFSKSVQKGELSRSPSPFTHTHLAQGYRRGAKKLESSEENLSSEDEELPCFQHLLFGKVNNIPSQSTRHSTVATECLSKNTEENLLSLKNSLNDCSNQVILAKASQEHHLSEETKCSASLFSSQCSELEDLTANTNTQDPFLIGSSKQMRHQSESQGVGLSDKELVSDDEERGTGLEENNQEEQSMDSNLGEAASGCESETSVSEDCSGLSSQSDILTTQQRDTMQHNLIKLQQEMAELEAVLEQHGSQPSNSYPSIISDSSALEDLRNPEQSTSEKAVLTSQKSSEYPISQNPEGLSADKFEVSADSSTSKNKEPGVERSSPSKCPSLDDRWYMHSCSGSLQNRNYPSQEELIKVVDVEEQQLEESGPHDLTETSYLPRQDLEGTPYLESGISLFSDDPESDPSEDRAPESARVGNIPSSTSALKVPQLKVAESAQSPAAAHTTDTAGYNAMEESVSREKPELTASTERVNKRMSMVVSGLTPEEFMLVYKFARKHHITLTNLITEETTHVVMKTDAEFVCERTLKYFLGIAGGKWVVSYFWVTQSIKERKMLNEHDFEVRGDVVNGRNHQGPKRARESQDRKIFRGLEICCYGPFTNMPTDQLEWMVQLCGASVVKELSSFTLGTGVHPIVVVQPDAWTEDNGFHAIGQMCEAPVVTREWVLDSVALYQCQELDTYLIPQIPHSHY
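Compounds were incubated for 12 min at room temperature with a complex of 100 nM fluorescein-tagged pBACH1 decapeptide and 250 nM His-tagged BRCT protein. Buffer was phosphate pH 7.3 with EDTA, DTT and Tween 20. Disruption of binding lowers the polarization signal.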
TsaE inh: displaces an ADP probe from E. coli YjeE (TsaE). P0AF67. purified YjeE enzyme, qHTS inhibition assay. Potency, µM. hit rate 0.05% among 71,000. AID 605
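Purified YjeE (10 uM) with BODIPY Texas Red-labeled ADP probe (2 uM); compounds pin-transferred, 15 min at room temperature. Binding inhibition read as decreased fluorescence polarization; ADP titration as control.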
BRCT PPI red: inhibitors of human BRCA1 BRCT-phosphoprotein interaction (red fluorophore); P38398; hit rate 0.03% among 75,000; BRCT-phosphopeptide binding, red fluorescence polarization; Potency, µM (highest dose often 76.9 µM), usual class: inhibitors
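Fluorescence polarization: 100 nM His-tagged BRCA1 BRCT with 100 nM TAMRA-labelled phospho-BACH1 decapeptide, phosphate buffer pH 7.3 with 150 mM NaCl, DTT, 0.01% Tween 20; 12 min RT. Binding inhibition seen as FP decrease.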
Hsp90 Hop PPI: changes Hsp90-Hop TPR2A binding signal, up or down. hit rate 0.44% among 71,000. Potency, µM (titrated, usually from 57 µM). AlphaScreen TPR2A-His6 binding biotin-Hsp90 C-terminal peptide; active = well fitted curve in either direction with a large enough effect; inconclusive = small, poorly fitted or top-dose-only effect, or another doubt
USP2a inhib: inhibitors of human ubiquitin-specific protease USP2a. O75604. USP2a enzymatic assay, qHTS inhibition. Potency, µM (top dose mostly 38.3 µM), hits mostly inhibitors. hit rate 0.1% among 60,000; note: nearly all actives have a fitted effect of over 60% in size
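20 nM USP2 core + cpd, 30 min RT; add 20 nM Ub-PLA2/20 uM NBD C6-HPC; read Ex460/Em535 at 0 h and 2.5 h. Normalized to NEM; qHTS curve fit/classification.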
Of the large screens only hits and unclear results are named; the others gave an inactive call; ! = not confirmed by another sample. In the library only some 0.46% were active in any assay of this set; here they are far more common. Unless noted, calls come from the whole dose curve; as a rule, active = well fitted curve in the direction sought with a large enough effect; inconclusive = small, poorly fitted or top-dose-only effect, or another doubt; inactive = no such curve, though single readings can be large; an effect the other way counts as inactive or inconclusive.

CC(C)[C@@H](CC(=O)N[C@@H]1CCNC[C@H]1C(=O)N[C@H](CC(=O)N[C@@H](CCC(=O)O)CC(=O)O)Cc1ccccc1)NC(=O)C[C@H](Cc1c[nH]c2ccccc12)NC(=O)[C@@H]1CCCC[C@H]1N	TsaE inh inconclusive, Hsp90 Hop PPI 31.6µM (no result: BRCT inh green, BRCT PPI red, USP2a inhib)
CC(C)(Oc1ccc(Cl)cc1)C(=O)NCCCn1ccnc1	none
N#C/C(=C\c1ccc(O)c(O)c1)C(=O)Nc1ccccc1	Hsp90 Hop PPI 10µM!
O=C(O)CN(CC(=O)O)Cc1cc2c(-c3ccccc3C(=O)O)c3cc(CN(CC(=O)O)CC(=O)O)c(=O)cc-3oc2cc1O	BRCT inh green 0.126µM, BRCT PPI red 0.631µM (no result: TsaE inh, Hsp90 Hop PPI)
CCOC(=O)c1ccc(NCc2ccc3c(c2)OCO3)cc1	Hsp90 Hop PPI inconclusive, USP2a inhib 12.6µM
Cc1ccccc1-c1nc(N2CCOCC2)c2ccccc2n1	TsaE inh inconclusive, USP2a inhib 12.6µM
CCOC(=O)CCCc1sc(N)nc1-c1[nH]c(=O)[nH]c1C	Hsp90 Hop PPI 3.98µM
CC(=O)N1c2ccccc2NC2=C(C(=O)CCC2)C1c1cccnc1 (stereo unspecified)	USP2a inhib 1.58µM
CCOC(=O)CCc1nc2ccccc2[nH]1	none
CCCCOC(=O)CN1C(=O)c2ccc(C(=O)OCCCC)cc2C1=O	Hsp90 Hop PPI 25.1µM
CC[C@]1(O)C[C@H]2CN(CCc3c([nH]c4ccccc34)[C@](C(=O)OC)(c3cc4c(cc3OC)N(C=O)[C@H]3[C@@](O)(C(=O)OC)[C@H](OC(C)=O)[C@@]5(CC)C=CCN6CC[C@]43[C@H]65)C2)C1	none
CCOC(=O)c1ccc(NC(=O)Nc2ccc3c(c2)OCCO3)cc1	none
Cc1ccccc1-c1nc(N2CCN(C)CC2)c2ccccc2n1	none
N#C/C(=C\c1ccc(O)c(O)c1)C(=O)NCCCNC(=O)/C(C#N)=C/c1ccc(O)c(O)c1	Hsp90 Hop PPI 2µM
CCN(CC)CCNC(=O)c1ccc(Cc2nc3ccccc3[nH]2)cc1	none (no result: TsaE inh, Hsp90 Hop PPI, USP2a inhib)
COc1ccc(/C=C(\C#N)C(N)=O)cc1OC	none (no result: USP2a inhib)
O=S(=O)(NCCCCCCc1ccccc1)c1cccc2c(Cl)cccc12	Hsp90 Hop PPI 39.8µM (no result: USP2a inhib)
O=C(NCCCn1ccnc1)C(F)(F)C(F)(F)C(=O)NCCCn1ccnc1	Hsp90 Hop PPI 25.1µM
CCN(c1cccc(C)c1)S(=O)(=O)c1ccc(O)c(C(=O)O)c1	none (no result: TsaE inh, Hsp90 Hop PPI, USP2a inhib)
O=C(NCc1cccs1)c1cccnc1C(=O)O	none
CC1CCCCN1Cc1nc2c(c(=O)n(C)c(=O)n2C)n1Cc1c(F)cccc1Cl (stereo unspecified)	BRCT inh green 0.631µM, TsaE inh 79.4µM, BRCT PPI red inconclusive (no result: USP2a inhib)
CCC[C@@H]1O[C@@H]2C[C@@H]3[C@@H]4CCC5=CC(=O)C=C[C@@]5(C)[C@H]4[C@H](O)C[C@@]3(C)[C@@]2(C(=O)CO)O1	none (no result: BRCT inh green, BRCT PPI red, USP2a inhib)
NNc1nncc2ccccc12	Hsp90 Hop PPI 12.6µM!
O=C(OCC(=O)c1ccccc1Br)c1ccccn1	Hsp90 Hop PPI 25.1µM
C[C@H](NC(=O)/C(C#N)=C/c1ccc(O)c(O)c1)c1ccccc1	Hsp90 Hop PPI 7.94µM!
COc1ccc(-c2cc(C(=O)N/N=C/c3ccc(O)cc3)[nH]n2)cc1	none (no result: TsaE inh, Hsp90 Hop PPI, USP2a inhib)
COc1ccc(C(=O)COC(=O)CN2CC(=O)Oc3ccccc32)cc1Br	Hsp90 Hop PPI 6.31µM
CO/N=C(\C(=O)N[C@@H]1C(=O)N2C(C(=O)O)=C(CSc3nc(=O)c(O)nn3C)CS[C@@H]12)c1csc(N)n1	none
O=C(O)c1cccnc1C(=O)O	Hsp90 Hop PPI 3.16µM
O=c1cc(-c2ccccc2)oc2cc(O)c(O)c(O)c12	Hsp90 Hop PPI inconclusive
COc1ccc(-c2cc(C(=O)N/N=C/c3ccc(OC)c(OC)c3)[nH]n2)cc1	none (no result: TsaE inh, Hsp90 Hop PPI, USP2a inhib)
Nc1nc(Nc2ccccc2)nc2c1ncn2[C@@H]1O[C@@H](CO)[C@H](O)[C@@H]1O	none
CC[C@H](C)C(=O)O[C@@H]1CCC=C2C=C[C@H](C)[C@@H](CC[C@H]3C[C@@H](O)CC(=O)O3)[C@H]21	none (no result: BRCT inh green, BRCT PPI red, USP2a inhib)
COc1ccc(-c2cc(C(=O)N/N=C\c3cc(OC)c(OC)c(OC)c3)[nH]n2)cc1	none (no result: TsaE inh, Hsp90 Hop PPI, USP2a inhib)
COC(=O)CSc1nc(N2CCCCC2)c2c(c1C#N)CCCC2	USP2a inhib 12.6µM
C[C@@H](NC(=O)/C(C#N)=C/c1ccc(O)c(O)c1)c1ccccc1	none
Cn1c(=O)c2c(nc(CN3CCC(C(N)=O)CC3)n2Cc2c(F)cccc2Cl)n(C)c1=O	none
